Source: the supplement of paper PMC6555819

tested on: VDR:RXRa (NR concentration 270 nM, RXRa partner concentration 90 nM); assay: PBM binding z-score (relative to random genomic background probes); higher = stronger binding; sequences stand for … in GC…GCGATTGACAGCGTAGAATGAAGG
Procedure: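 Protein-binding microarray (Agilent 4x180K custom design, double-stranded 60-nt probes: 5' GC cap, 34-nt variable region, 24-nt constant primer region; full probe sequence given). Purified or IVT nuclear receptor:RXRα heterodimers (3:1 NR:RXRα, mostly 270:90 nM) or homodimers were incubated for 1 h in PBS with 2% milk and no ligand, then detected with Alexa488 antibodies. Fluorescence from o1-orientation probes (~5 replicates averaged) was converted to z-scores against 500 random hg19 background probes. Variable regions are seed direct-repeat (DR0–DR5) sites, all their single-nucleotide variants and half-site ablations.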

Going from TAGCCTATGTCATTGGGCCAGTATAGTACGCATC to GCTATTAGTTGAAATGGCAACCGAATGATTCTCG, the PBM binding z-score rises from -0.316 to -0.304.

Compared with TAAATGAGGTTATAAGATCAGGGAACGTTGCAAA, CCTATTAGTTGACCATAAGAGCAACCGAAGCTCG is lower in PBM binding z-score: 1.1 for the first, 1.06 for the second.

First: TAGCCTAGGTCAGATAGGGCCAGTATACGCTATA
Second: ATATGTGGGTTAGCTGGGGTCATTCAGACTAGGC
The PBM binding z-score of the first is lower: 1.11 for the first, 5.99 for the second.

First: ATACCAAGGTGATCGTGAGGGCGTTGATACTAAC
Second: TGAATGAGGTTATAAGATCCGGGAACGTTGCAAA
The PBM binding z-score of the first is higher: 1.42 for the first, 0.946 for the second.

Going from ACTAGTTGGTCAGCTAAGGTCACACACAATTCGG to CAAACTTGGTCACAGAGGTCAAAGTCCGTGCGTA, the PBM binding z-score rises from 3.99 to 6.59.

Compared with CTTACTGGGCCAAGGTCATTGATCAGTCAAAGCA, ACTTACGGTTCAACGAGGTTATAGCACGCGTATA is higher in PBM binding z-score: 3.44 for the first, 7.06 for the second.

Going from CCTTACGGGTCAAGGTTATAGAACGGGTGGTACG to ATATGTAGGTTACATACGGGTCATTCAGGCTATG, the PBM binding z-score rises from 3.42 to 4.14.

Going from CCTTACGGGCCAAGGTTATAGCACGGGTGGTACG to CCAGACAGGTCAGAAGGTAACTCAGCCTCGATTA, the PBM binding z-score rises from -0.139 to 1.44.

First: GCGACTTGGGCAAAGCAGGTTACCATAAGGTTGG
Second: CCTTGCGGGTCACGAGGTTATAGCACGACGAGCG
The PBM binding z-score of the first is lower: -0.467 for the first, 4.93 for the second.

Compared with ATATGTATGTTACATCCGGGTCATTCAGGCTATG, GCTATTAGTTGCAAGGGCAACCGAATGATTCTCG is lower in PBM binding z-score: 3.02 for the first, 0.134 for the second.

Going from ACTATTAGTTGACTTAGGGCAATCGATACGACGC to CCTACTGGGCCATTCAGAGGTCAGTGATCATATG, the PBM binding z-score rises from 0.462 to 1.59.

First: GCGACTGGGGCCAAGCAGGTTACCATAAGGTTGG
Second: ATCGAAAGGTCGTGAGGTGGGTATACAGAAAGGC
The PBM binding z-score of the first is lower: 0.713 for the first, 3.58 for the second.

Compared with CTACAAAGGTGAACAAGGTCGTTGATTACTATTC, TCATATACGTAAAAGGTGAAAGTCGGTGTGGTAA is lower in PBM binding z-score: 6.38 for the first, 1.43 for the second.

Compared with CAAACTAGGTCACCAGAAGGTCAAAGTCCGCATG, TCATATAGCTAATACAGGTGAAAGTCGGCATCTA is lower in PBM binding z-score: 5.66 for the first, 0.529 for the second.

Compared with GCAGACAGGTGAACCGCAGGTAACTCAGGGTGGC, ATATGTAGGTTAGCTGGGGTTATTCAGACTAGGC is higher in PBM binding z-score: 0.332 for the first, 3.2 for the second.

Compared with TCCTGTAGATCAAGCAGGTTAAGAAAGCCTGAGT, CCTACTGGGCCACGATAGGTCATTGATTCAGTGA is higher in PBM binding z-score: 0.503 for the first, 1.15 for the second.

First: TCGAGTAGGTTAGGGGCATTCACAATGGCGTCGA
Second: AGAATAAGGTTACCAAAGATCAGGGAAACGCTTG
The PBM binding z-score of the first is lower: 0.522 for the first, 0.872 for the second.

Going from CCTCCAAGGTCAAAGGTCAGTGAAGAGATGACGG to ATCGAAAGGTCGACGTGGTGAGTATACACCGTTT, the PBM binding z-score falls from 6.52 to 2.73.

Compared with TCAGATAGGTAAAAGGTGAAAGTCGGTGTGGTAA, GCGACTGGGGCGTCAGCAGGTTACCATAACTTAA is lower in PBM binding z-score: 0.851 for the first, -0.382 for the second.

Going from CGTCCAAGGACAAGGTCAGTGAAAGAGACTCGAA to ATCTCTAGGTAAGACTCAGTTCAGTGCAGAACGC, the PBM binding z-score falls from 1.54 to 0.866.
